Test results from ChEMBL document CHEMBL1961873, “Compounds: GSK PKIS; Assays: Nanosyn kinase panel” (2012).

Experiments:
[1] = target: RAC-alpha serine/threonine-protein kinase (Homo sapiens) (UniProt P31749); settings: at 0.1 µM
[2] = target: RAC-alpha serine/threonine-protein kinase (Homo sapiens) (UniProt P31749); settings: at 1 µM
[3] = target: RAC-beta serine/threonine-protein kinase (Homo sapiens) (UniProt P31751); settings: at 0.1 µM
[4] = target: RAC-beta serine/threonine-protein kinase (Homo sapiens) (UniProt P31751); settings: at 1 µM
[5] = target: RAC-gamma serine/threonine-protein kinase (Homo sapiens) (UniProt Q9Y243); settings: at 0.1 µM
[6] = target: RAC-gamma serine/threonine-protein kinase (Homo sapiens) (UniProt Q9Y243); settings: at 1 µM
[7] = target: G protein-coupled receptor kinase 6 (Homo sapiens) (UniProt P43250); settings: at 0.1 µM
[8] = target: G protein-coupled receptor kinase 6 (Homo sapiens) (UniProt P43250); settings: at 1 µM
[9] = target: T1, Rhodopsin kinase GRK7 (Homo sapiens) (UniProt Q8WTQ7); settings: at 0.1 µM
T1 sequence (whole entry): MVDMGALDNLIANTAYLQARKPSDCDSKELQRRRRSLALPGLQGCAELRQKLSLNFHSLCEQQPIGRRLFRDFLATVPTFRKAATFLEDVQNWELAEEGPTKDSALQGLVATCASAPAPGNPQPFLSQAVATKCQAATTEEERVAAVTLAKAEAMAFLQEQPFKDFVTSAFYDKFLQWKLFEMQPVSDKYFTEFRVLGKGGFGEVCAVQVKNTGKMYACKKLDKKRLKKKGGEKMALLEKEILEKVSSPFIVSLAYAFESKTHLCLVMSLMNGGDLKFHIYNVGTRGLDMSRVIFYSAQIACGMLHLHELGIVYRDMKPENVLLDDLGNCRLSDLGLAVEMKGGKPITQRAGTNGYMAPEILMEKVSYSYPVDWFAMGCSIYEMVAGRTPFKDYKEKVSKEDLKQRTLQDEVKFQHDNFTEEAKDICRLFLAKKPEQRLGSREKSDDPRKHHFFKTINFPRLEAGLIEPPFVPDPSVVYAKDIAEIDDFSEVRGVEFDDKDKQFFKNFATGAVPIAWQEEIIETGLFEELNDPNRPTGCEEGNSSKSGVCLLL

[10] = target: T1, Rhodopsin kinase GRK7 (Homo sapiens); settings: at 1 µM

Chain of G protein-coupled receptor kinase 6 (Homo sapiens) (P43250 whole entry, looked up): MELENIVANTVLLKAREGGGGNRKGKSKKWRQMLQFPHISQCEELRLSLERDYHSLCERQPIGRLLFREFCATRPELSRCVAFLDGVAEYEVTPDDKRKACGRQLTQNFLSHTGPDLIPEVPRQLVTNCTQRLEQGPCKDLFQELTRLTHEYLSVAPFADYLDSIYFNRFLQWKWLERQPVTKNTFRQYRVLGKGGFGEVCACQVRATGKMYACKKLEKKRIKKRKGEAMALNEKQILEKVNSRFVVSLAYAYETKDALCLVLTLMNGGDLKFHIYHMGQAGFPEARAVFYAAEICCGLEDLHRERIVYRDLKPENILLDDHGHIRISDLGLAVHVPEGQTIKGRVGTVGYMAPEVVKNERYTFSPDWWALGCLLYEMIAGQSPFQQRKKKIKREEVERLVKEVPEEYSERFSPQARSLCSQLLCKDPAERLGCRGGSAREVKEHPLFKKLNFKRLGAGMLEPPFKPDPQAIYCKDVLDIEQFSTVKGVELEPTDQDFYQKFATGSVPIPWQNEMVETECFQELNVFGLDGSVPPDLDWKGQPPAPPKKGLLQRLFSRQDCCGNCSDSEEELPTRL
Chain of RAC-beta serine/threonine-protein kinase (Homo sapiens) (P31751 whole entry): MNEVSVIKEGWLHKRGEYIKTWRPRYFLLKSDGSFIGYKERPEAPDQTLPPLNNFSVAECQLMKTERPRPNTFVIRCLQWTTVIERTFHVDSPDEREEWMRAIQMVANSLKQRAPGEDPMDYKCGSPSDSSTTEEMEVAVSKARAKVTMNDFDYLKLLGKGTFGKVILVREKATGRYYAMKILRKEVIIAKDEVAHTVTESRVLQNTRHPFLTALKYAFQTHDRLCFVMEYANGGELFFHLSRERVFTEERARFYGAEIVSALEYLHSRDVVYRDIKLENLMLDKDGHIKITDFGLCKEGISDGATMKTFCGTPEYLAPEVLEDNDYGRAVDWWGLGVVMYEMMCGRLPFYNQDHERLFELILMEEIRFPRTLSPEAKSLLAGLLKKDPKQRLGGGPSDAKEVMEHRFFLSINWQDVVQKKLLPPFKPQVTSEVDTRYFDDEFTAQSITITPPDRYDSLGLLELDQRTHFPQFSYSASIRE
Chain of RAC-alpha serine/threonine-protein kinase (Homo sapiens) (P31749 whole entry): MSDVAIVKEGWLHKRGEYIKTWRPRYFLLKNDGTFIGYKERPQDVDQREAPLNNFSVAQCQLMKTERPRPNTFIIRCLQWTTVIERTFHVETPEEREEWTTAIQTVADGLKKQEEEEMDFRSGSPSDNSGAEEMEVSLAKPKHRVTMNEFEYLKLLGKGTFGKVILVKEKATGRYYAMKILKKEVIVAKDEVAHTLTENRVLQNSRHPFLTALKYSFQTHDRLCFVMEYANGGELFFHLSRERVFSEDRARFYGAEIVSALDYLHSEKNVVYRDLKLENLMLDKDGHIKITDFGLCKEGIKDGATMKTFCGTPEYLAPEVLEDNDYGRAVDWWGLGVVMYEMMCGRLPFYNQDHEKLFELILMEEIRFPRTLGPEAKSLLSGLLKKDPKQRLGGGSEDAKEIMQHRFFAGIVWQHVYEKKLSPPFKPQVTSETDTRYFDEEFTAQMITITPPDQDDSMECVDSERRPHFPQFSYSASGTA
Chain of RAC-gamma serine/threonine-protein kinase (Homo sapiens) (Q9Y243 whole entry): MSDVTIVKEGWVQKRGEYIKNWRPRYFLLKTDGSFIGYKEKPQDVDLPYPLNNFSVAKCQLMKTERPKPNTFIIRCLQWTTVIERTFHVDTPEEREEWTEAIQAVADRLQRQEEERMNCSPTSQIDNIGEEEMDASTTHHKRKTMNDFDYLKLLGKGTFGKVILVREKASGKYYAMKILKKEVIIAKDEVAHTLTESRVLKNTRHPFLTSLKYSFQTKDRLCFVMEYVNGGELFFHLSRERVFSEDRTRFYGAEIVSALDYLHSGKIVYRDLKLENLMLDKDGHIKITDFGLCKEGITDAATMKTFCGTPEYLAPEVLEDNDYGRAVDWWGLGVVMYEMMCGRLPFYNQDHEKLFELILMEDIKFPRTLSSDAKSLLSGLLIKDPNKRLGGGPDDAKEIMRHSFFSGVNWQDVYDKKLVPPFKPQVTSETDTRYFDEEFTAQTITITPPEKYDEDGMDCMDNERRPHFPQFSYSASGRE

| SMILES | inhibition [1] | inhibition [2] | inhibition [3] | inhibition [4] | inhibition [5] | inhibition [6] | inhibition [7] | inhibition [8] | inhibition [9] | inhibition [10] |
| --- | --- | --- | --- | --- | --- | --- | --- | --- | --- | --- |
| O=C(O[C@H]1CN[C@H](C#Cc2cc3ncnc(Nc4ccc(Cc5ccccc5)cc4)c3s2)C1)N1CCOCC1 | -0.07% | 1.54% | 0.98% | 1.79% | 0.38% | 1.99% | -0.99% | 1.46% | 5.43% | 0.52% |
| COc1cccc(-c2c[nH]c3c(N/N=C/c4ccncc4)ncnc23)c1 | 1.29% | 0.32% | 1.22% | -0.06% | 1.48% | -0.22% | -1.66% | -7.11% | 0.28% | -6.92% |
| Nc1nc(-c2cccc(Cl)c2)c(-c2ccc3ncccc3n2)s1 | -0.22% | 0.39% | 1.97% | 2.05% | 1.92% | 0.68% | 10.4% | 15.4% | 7.84% | 13.8% |
| Fc1ccc(-c2cc(-c3c[nH]nc3-c3ccccn3)ccn2)cc1 | 0.11% | 0.95% | 1.68% | 2.45% | 0.98% | 1.5% | 7.85% | 15.7% | 3.52% | 13.4% |
| CCn1c(-c2nonc2N)nc2c(C#CC(C)(C)O)nc(OC[C@H](N)c3ccccc3)cc21 | 64.2% | 90.4% | 75.3% | 92% | 66.8% | 91.7% | 2.82% | 5.48% | 2.77% | 15% |
| CC(=O)Nc1cccc(C#Cc2cncnc2Nc2ccc(OCc3cccc(F)c3)c(Cl)c2)c1 | 0.35% | 2.86% | 1.58% | 1.24% | 0.94% | 1.39% | 0.81% | -1.5% | 3.04% | -3.08% |
| COC(=O)Nc1nc2ccc(Oc3ccc(NC(=O)Nc4cccc(Cl)c4)cc3)cc2[nH]1 | -0.35% | -0.4% | -0.4% | 0.5% | -0.34% | 1.86% | -1.85% | 0.02% | 3.03% | 16.8% |
| CCCN(CCS(C)(=O)=O)Cc1ccc(-c2ccc3ncnc(Nc4ccc(OCc5cccc(F)c5)c(Cl)c4)c3c2)o1 | 0.19% | 0.93% | 1.03% | 0.88% | 0.64% | 0.93% | 5.12% | 1.91% | -0.29% | 0.79% |
| N#Cc1c(NC(=O)CN2CCOCC2)sc2c1CCCC2 | 1.2% | 1.08% | 1.56% | 1% | 1.61% | 2.91% | 2.71% | 4.14% | 3.28% | 4.91% |
| NS(=O)(=O)c1ccc(N/N=C2\C(=O)Nc3ccc4ncccc4c32)cc1 | 0.85% | 0.69% | 1.6% | 2.48% | 1.36% | 2.03% | -2.97% | 15.8% | 4.91% | 19% |
| [O-][S+]1CCN(Cc2ccc(-c3ccc4ncnc(Nc5ccc(OCc6cccc(F)c6)c(Cl)c5)c4c3)o2)CC1 | 2.98% | 0.19% | 3.72% | 3.57% | 2.4% | 2.54% | 3.23% | 4.79% | 9.08% | 2.57% |
| CC(C)(CO)CNC(=O)c1ccc2c(c1)/C(=N/Nc1ccc(S(N)(=O)=O)cc1)C(=O)N2 | 0.16% | -0.56% | -1.39% | 0.25% | -0.59% | 2.3% | 0.67% | 9.38% | 2.93% | -0.41% |
| COc1cc2ncn(-c3cc(OCc4ccccc4C(F)(F)F)c(C(=O)N(C)C)s3)c2cc1OC | -0.4% | -0.11% | -0.31% | 0.45% | 0.89% | 1.26% | -0.42% | 0.69% | -2.57% | 3.66% |
| CC1=C(C(=O)Nc2cc(Cl)c3[nH]ncc3c2)C(c2ccc(C(F)(F)F)cc2)CC(=O)N1 (stereo not given) | 0.52% | 5.71% | 1.33% | 3.66% | 2.98% | 22.1% | 4.52% | 13.4% | 3.32% | 16.4% |
| COc1cc(Nc2nccc(Nc3ccc4c(C)n[nH]c4c3)n2)cc(OC)c1OC | 0.02% | 1.09% | 0.52% | 1.19% | 0.72% | 1.18% | -0.47% | -4.13% | 1.14% | -1.95% |
| CN1CCC(n2cnc(-c3ccc(F)cc3)c2-c2ccnc(Nc3ccccc3)n2)CC1 | 0.23% | 1.05% | 0.63% | 0.8% | 2.25% | 5.43% | 2.34% | 2.65% | 2.84% | 6.42% |
| Fc1ccc(-c2nn3ccccc3c2-c2ccncc2)cc1 | 0.06% | 1.28% | 0.35% | 1.43% | 1.01% | 4.38% | 0.75% | -0.76% | 0.65% | 3.13% |
